High-throughput results from PubChem BioAssay.
This is a sample that favours compounds with a hit; in the whole collection about 3.8% have one here.
HT1080 IDH1KD tx: toxicity to HT-1080 IDH1 knockdown cells (counter line). HT-1080 IDH1 knockdown viability, ATP luminescence, 48 h. Potency, µM (top dose mostly 46.1 µM), inactives show at the top dose activity, negative = toxicity, hits mostly cytotoxic. 360,000 compounds, 2% hits. AID 686971;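 note: 0% = DMSO wells and -100% = cell-free medium wells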
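HT-1080-IDH1KD cells (IDH1 knocked down), 750/well in RPMI with 5% FBS, treated with compound 48 h at 37 degrees C. Viability by CellTiter-Glo luminescence, normalised to DMSO and no-cell wells; concentration-response curves classed.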
S2 tox: cell viability loss in ATXN counter-screen; Potency, µM (titrated, usually from 56.7 µM), hits mostly cytotoxic; S2 cells (HEK-293 line with an ATXN2-luciferase reporter) viability, CellTiter-Fluor protease fluorescence, 24 h; AID 651635; 400,000 compounds, 0.49% hits; note: nearly all actives have a fitted effect of over 40% in size
HT1080NT lethal: kills 2HG-producing HT-1080-NT fibrosarcoma cells; HT-1080-NT fibrosarcoma viability, CellTiter-Glo ATP luminescence, 48 h; Potency, µM (doses to about 46.1 µM), for the others: at the highest dose activity, negative = less viability, usual class: cytotoxic; 360,000 compounds, 1.6% hits; AID 686970;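 note: NT is the 2HG producing partner of a matched IDH1 knockdown line; 0% = DMSO-treated cells and -100% = media-only wells without cells; nearly all actives have a fitted effect of over 55% in size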
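A 48-hour cytotoxicity screen used HT-1080-NT cells plated 2 hours before compound delivery. ATP-based CellTiter-Glo luminescence measured viability, normalized to DMSO and no-cell controls.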
HepG2 viability: counter-screen for TGF-b inhibitors: cytotoxicity in HepG2 cells; HepG2 CAGA-GFP viability, ATP luminescence, 18 h; Potency, µM (titrated, usually from 46.1 µM), for inactives: at the highest dose activity change, negative = cytotoxicity, usual class: cytotoxic; 410,000 compounds, 0.76% hits; AID 588856
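CellTiter-Glo luminescence gave cytotoxicity after 18 hours at 37 degrees C. The cells were HepG2 CAGA-GFP in 1% FBS DMEM, stimulated with 500 pg/mL TGF-beta after compound addition. %Activity was normalised to no-cell wells (complete cell-killing) and DMSO (no toxicity), and curves were fitted and classified.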
TGFb inhibitor: TGF-b pathway inhibition | HepG2 CAGA-GFP TGF-b/SMAD3 reporter, GFP fluorescence, 18 h; TGF-beta stimulated, 500 pg/mL final | AID 588855 | 410,000 compounds, 1.2% hits | Potency, µM (top dose mostly 46.1 µM), without a hit: at the top dose activity, negative = inhibition, hits mostly inhibitors; note: % is set by controls: 0 for no effect and ±100 for the full control effect; nearly all actives have a fitted effect of over 65% in size
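Cell-based qHTS in HEPG2 carrying a CAGA-GFP Smad reporter; compounds added before 500 pg/mL final TGF-beta, 18 h incubation at 37 degrees C, GFP fluorescence quantified per cell by imaging cytometry.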
ATXN2 expr inh: reduces ATXN2 reporter expression in HEK-293 cells; HEK-293 ATXN2-luciferase reporter, luminescence, 24 h; AID 1745845; 360,000 compounds, 0.72% hits; Potency, µM (doses to about 57 µM), for inactives: at the highest dose activity change, negative = inhibition, usual class: inhibitors; note: % is set by controls: 0 for no effect and ±100 for the full control effect; nearly all actives have a fitted effect of over 55% in size
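qHTS (up to 57 uM final) was run with 24 h compound exposure of reporter cells at 37 °C. Each well was multiplexed: SteadyGlo luminescence measured ATXN2-luciferase expression after a fluorogenic Gly-Phe-AFC viability readout (25 uM final).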
Numbers without * were called inactive; i = inactive; ? = inconclusive; / = no result given; [ ] = remark or other dose. Calls come from the whole dose curve; as a rule, active = well fitted curve in the direction sought with a large enough effect; inconclusive = small, poorly fitted or top-dose-only effect, or another doubt; inactive = no such curve, though single readings can be large; an effect the other way counts as inactive or inconclusive. Potency is the fitted concentration of half-maximal effect.

SMILES | HT1080 IDH1KD tx | S2 tox | HT1080NT lethal | HepG2 viability | TGFb inhibitor | ATXN2 expr inh
CC(C)Oc1cc(NC(=O)CS(=O)CC(=O)Nc2cccc(C(F)(F)F)c2)c(Cl)cc1Cl (stereo not drawn) | ? | i | ? | -114% | 11µM* | -22%
O=C(CSc1cn(CCNC(=O)c2cccc(C(F)(F)F)c2)c2ccccc12)Nc1ccc2c(c1)OCCO2 | / | / | / | -31% | ? | 0%
C=CCOC(=O)C1=C(C)NC(=S)C(C#N)(CC=C)C1c1ccccc1Cl (stereo not drawn) | 8% | i | 0% | -38% | 11µM* | /
O=C(NNC1=C(C(=O)C(F)(F)F)CCC1)c1cccc(O)c1 | 18µM* | i | ? | -12% | -16% | -30%
COc1cc2c[n+](C)c3c4ccccc4ccc3c2cc1OC | 16µM* | i | ? | -11% | -27% | -35%
O=C(Cn1cnc2c(NCc3ccccc3)ncnc21)NCc1ccccc1 | 6.5µM* | i | 8.2µM* | 4% | -17% | -1%
NC(c1csc(Nc2nccc(C(F)(F)F)n2)n1)C1CCCCC1 (stereo not drawn) | 21µM* | i | 21µM* | -96% | ? | ?
Cc1cc(C)n(-c2nc3cc(Cl)c(Cl)cc3nc2Nc2ccc(F)cc2C)n1 | / | i | / | -12% | ? | 2%
CC(C)C(C(=O)Nc1nccs1)N1C(=O)c2ccccc2C1=O (stereo not drawn) | 0% | i | 15% | 6.3µM* | 0% | 0%
CCOc1cc(N2CCOCC2)c(OCC)cc1NS(=O)(=O)c1ccc(Cl)s1 | 4.1µM* | ? | ? | -22% | -21% | -12%
CCC(OC(=O)c1ccc(S(C)(=O)=O)c([N+](=O)[O-])c1)C(=O)NC1C2CC3CC(C2)CC1C3 (stereo not drawn) | / | 6.3µM* | / | 5.6µM* | 4.5µM* | ?
CCC(=O)n1nc(-c2ccc(Cl)cc2)nc1N | -5% | i | -4% | -8% | 4% | -5%
Cc1ccc(C(=O)c2cc([N+](=O)[O-])ccc2N2CCOCC2)cc1 | 7.3µM* | ? | 5.2µM* | 0% | -2% | -15%
CCOC(=S)SCC(=O)Nc1nc(-c2ccc(Br)cc2)cs1 | 6.5µM* | ? | 7.3µM* | -43% | ? | ?
COc1ccc(OC)c(-c2cc(Cl)c3c(c2)CC(CNC(=O)/C=C/c2ccccn2)O3)c1 (stereo not drawn) | / | i | / | / | / | /
CC(=CC(=O)Nc1ccccc1C(=O)O)c1ccc2ccccc2c1 | / | / | / | / | / | 135%
CCCn1c(SCC(=O)Nc2ccccc2N2CCCCC2)nc2c1c(=O)n(C)c(=O)n2C | -29% | i | 16µM* | -5% | ? | ?
COc1ccc2c(c1)CC/C(=C/c1cc(OC)c(OC)c(OC)c1)C2=O | -7% | i | 16% | 0.14µM* | -5% | ?
O=C(NCC(=O)N(c1ccc(F)cc1)C(C(=O)NC1CCCCC1)c1cccnc1)c1ccco1 (stereo not drawn) | -8% | i | -12% | 17% | 7% | 2%
O=C(COc1ccccc1C(=O)Nc1cccc(F)c1)Nc1ccc(Br)cc1 | / | / | / | 2% | 2% | /
COc1ccccc1OCCCN1CCC(C(O)(c2ccccc2)c2ccccc2)CC1 | 16µM* | ? | 21µM* | / | / | ?
CN(C)c1ccc(C(=O)N2CCCC(Cn3cc(C(=O)N4CCCC4)nn3)C2)cc1 (stereo not drawn) | / | i | / | / | / | /
CCN1CCN(c2cc(C)c3cc(NC(=S)NCc4cccs4)ccc3n2)CC1 | -1% | ? | -9% | -36% | -5% | /
C[C@H](CO)N1C[C@H](C)[C@@H](CN(C)S(C)(=O)=O)Oc2ccc(NC(=O)Nc3ccc(C(F)(F)F)cc3)cc2C1=O | 15% | i | 19% | -26% | -15% | -9%
COc1ccc(-c2csc(NC(=S)NC(=O)c3ccco3)n2)cc1Br | 16% | i | 14% | -2% | -4% | -14%
Cc1ccc(S(=O)(=O)Nc2ccc3nc(C)sc3c2)cc1 | -17% | i | -13% | -16% | 0% | -8%
